Out of some 5,500 compounds screened, about 2,000 (36%) were called active. Inconclusive results (about 18%) are left out. No stated cut-off is given here; in the data, active means normalized growth mostly below about 0.91 (no sharp cut-off); inconclusive means no clear call, values can overlap the other calls; inactive means mostly above about 0.92. Some of the results follow.
Test: chemical genetic growth profiling, strain panel (AID 1159580);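 further: tested at 20 µM; growth read once vehicle control cultures reached saturation at 30 °C; 1 = growth at the plate median or of vehicle wells; lower values mean less growth of the strain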
Settings: growth OD

Measured: normalized growth

Nc1ncnc2c1ncn2[C@@H]1O[C@H](CO)[C@@H](O)[C@@H]1O
inactive: S. cerevisiae deletion strains, locus YJR075W, strain HOC1, hits give low values 1.02 | S. cerevisiae deletion strains, locus YKL009W, strain mrt4, hits give low values 1.08 | S. cerevisiae deletion strains, locus YKL068W, hits give low values 1.01 | S. cerevisiae deletion strains, locus YKL085W, strain MDH1 (second series), hits give low values 1 | S. cerevisiae deletion strains, locus YKL085W, strain MDH1, hits give low values 1 | S. cerevisiae deletion strains, locus YKL160W, strain elf1, hits give low values 1 | S. cerevisiae deletion strains, locus YKL190W, strain CNB1, hits give low values 0.996 | S. cerevisiae deletion strains, locus YKR001C, strain vps1, hits give low values 1.04 | S. cerevisiae deletion strains, locus YKR026C, strain gcn3, hits give low values 1.01 | S. cerevisiae deletion strains, locus YKR091W, strain srl3, hits give low values 1.01 | S. cerevisiae deletion strains, locus YLL001W, strain dnm1, hits give low values 1.02 | S. cerevisiae deletion strains, locus YLL026W, hits give low values 1 | S. cerevisiae deletion strains, locus YLL041C, strain sdh2, hits give low values 1.01 | S. cerevisiae deletion strains, locus YLR027C, strain aat2, hits give low values 1.01 | S. cerevisiae deletion strains, locus YLR039C, strain RIC1, hits give low values 1.02 | S. cerevisiae deletion strains, locus YLR058C, strain SHM2, hits give low values 1.01 | S. cerevisiae deletion strains, locus YLR102C, strain apc9, hits give low values 1.02 | S. cerevisiae deletion strains, locus YLR113W, strain HOG1, hits give low values 1 | S. cerevisiae deletion strains, locus YLR221C, strain rsa3, hits give low values 1.01 | S. cerevisiae deletion strains, locus YLR258W, strain gsy2, hits give low values 1.01 | S. cerevisiae deletion strains, locus YLR262C, strain YPT6 (second series), hits give low values 1.03 | S. cerevisiae deletion strains, locus YLR262C, strain YPT6, hits give low values 1.03 | S. cerevisiae deletion strains, locus YLR268W, strain sec22, hits give low values 1.04 | S. cerevisiae deletion strains, locus YLR320W, strain mms22, hits give low values 1 | S. cerevisiae deletion strains, locus YLR330W, strain CHS5, hits give low values 1.01 | S. cerevisiae deletion strains, locus YLR342W, strain FKS1 (second series), hits give low values 0.989 | S. cerevisiae deletion strains, locus YLR342W, strain FKS1, hits give low values 1.01 | S. cerevisiae deletion strains, locus YLR357W, strain rsc2, hits give low values 1.04 | S. cerevisiae deletion strains, locus YLR370C, strain arc18, hits give low values 1.02 | S. cerevisiae deletion strains, locus YLR371W, strain rom2, hits give low values 1.02 | S. cerevisiae deletion strains, locus YLR384C, strain iki3, hits give low values 1.01 | S. cerevisiae deletion strains, locus YLR418C, strain cdc73, hits give low values 1.05 | S. cerevisiae deletion strains, locus YML016C, strain PPZ1, hits give low values 1.01 | S. cerevisiae deletion strains, locus YML032C, strain rad52, hits give low values 1.03 | S. cerevisiae deletion strains, locus YML120C, strain ndi1, hits give low values 1.01 | S. cerevisiae deletion strains, locus YML124C, strain tub3, hits give low values 1.03 | S. cerevisiae deletion strains, locus YMR058W, strain fet3, hits give low values 1.02 | S. cerevisiae deletion strains, locus YMR078C, strain ctf18, hits give low values 1.03 | S. cerevisiae deletion strains, locus YMR125W, strain sto1, hits give low values 1.01 | S. cerevisiae deletion strains, locus YMR129W, hits give low values 1.01 | S. cerevisiae deletion strains, locus YMR205C, strain PFK2, hits give low values 1.03 | S. cerevisiae deletion strains, locus YMR223W, strain ubp8, hits give low values 1.03 | S. cerevisiae deletion strains, locus YMR231W, strain pep5, hits give low values 1.01 | S. cerevisiae deletion strains, locus YMR263W, strain SAP30, hits give low values 1.01 | S. cerevisiae deletion strains, locus YMR307W, strain GAS1, hits give low values 1.01 | S. cerevisiae deletion strains, locus YNL067W, strain RPL9B, hits give low values 1.01 | S. cerevisiae deletion strains, locus YNL071W, strain lat1, hits give low values 1.02 | S. cerevisiae deletion strains, locus YNL128W, strain TEP1, hits give low values 1.02 | S. cerevisiae deletion strains, locus YNL153C, strain GIM3, hits give low values 1.01 | S. cerevisiae deletion strains, locus YNL183C, strain NPR1, hits give low values 0.952 | S. cerevisiae deletion strains, locus YNL209W, strain ssb2, hits give low values 1.01 | S. cerevisiae deletion strains, locus YNL233W, strain BNI4, hits give low values 1.02 | S. cerevisiae deletion strains, locus YNL248C, strain rpa49, hits give low values 1.01 | S. cerevisiae deletion strains, locus YNL250W, strain rad50, hits give low values 1.03 | S. cerevisiae deletion strains, locus YNL271C, strain bni1, hits give low values 1.03 | S. cerevisiae deletion strains, locus YNL298W, strain CLA4, hits give low values 1.02 | S. cerevisiae deletion strains, locus YNL307C, strain MCK1, hits give low values 1.03 | S. cerevisiae deletion strains, locus YNL322C, strain KRE1 (second series), hits give low values 1.02 | S. cerevisiae deletion strains, locus YNL322C, strain KRE1, hits give low values 1.01 | S. cerevisiae deletion strains, locus YNR049C, strain mso1, hits give low values 1.02 | S. cerevisiae deletion strains, locus YNR052C, strain pop2, hits give low values 1.03 | S. cerevisiae deletion strains, locus YOL006C, strain TOP1, hits give low values 1.06 | S. cerevisiae deletion strains, locus YOL012C, strain htz1 1.2 | S. cerevisiae deletion strains, locus YOL147C, strain pex11, hits give low values 1.03 | S. cerevisiae deletion strains, locus YOR001W, strain rrp6, hits give low values 1.02 | S. cerevisiae deletion strains, locus YOR061W, strain CKA2, hits give low values 1.02 | S. cerevisiae deletion strains, locus YOR069W, strain VPS5, hits give low values 1 | S. cerevisiae deletion strains, locus YOR070C, strain gyp1, hits give low values 1.02 | S. cerevisiae deletion strains, locus YOR080W, strain dia2, hits give low values 1 | S. cerevisiae deletion strains, locus YOR083W, strain WHI5, hits give low values 1.01 | S. cerevisiae deletion strains, locus YOR106W, strain vam3, hits give low values 1.01 | S. cerevisiae deletion strains, locus YOR136W, strain idh2, hits give low values 1.03 | S. cerevisiae deletion strains, locus YOR144C, strain elg1, hits give low values 1.03 | S. cerevisiae deletion strains, locus YOR184W, strain ser1, hits give low values 1.05 | S. cerevisiae deletion strains, locus YOR231W, strain MKK1, hits give low values 0.981 | S. cerevisiae deletion strains, locus YOR265W, strain rbl2, hits give low values 1 | S. cerevisiae deletion strains, locus YOR270C, strain vph1, hits give low values 1.06 | S. cerevisiae deletion strains, locus YOR290C, strain snf2, hits give low values 1.03 | S. cerevisiae deletion strains, locus YOR316C, strain cot1, hits give low values 1.03 | S. cerevisiae deletion strains, locus YPL051W, strain arl3, hits give low values 1.01 | S. cerevisiae deletion strains, locus YPL055C, strain LGE1, hits give low values 1.04 | S. cerevisiae deletion strains, locus YPL078C, strain atp4, hits give low values 1.02 | S. cerevisiae deletion strains, locus YPL106C, strain sse1, hits give low values 1.02 | S. cerevisiae deletion strains, locus YPL240C, strain hsp82, hits give low values 1.03 | S. cerevisiae deletion strains, locus YPL241C, strain CIN2, hits give low values 1 | S. cerevisiae deletion strains, locus YPL256C, strain CLN2, hits give low values 0.963 | S. cerevisiae deletion strains, locus YPR119W, strain clb2, hits give low values 1.03 | S. cerevisiae deletion strains, locus YPR141C, strain kar3, hits give low values 1.03 | S. cerevisiae deletion strains, locus YPR163C, strain tif3, hits give low values 1.04 | S. cerevisiae deletion strains, locus YPR167C, strain met16, hits give low values 1.03 | S. cerevisiae deletion strains, strain wtn01, hits give low values 1.02 | S. cerevisiae strains, strain wild type, hits give low values 1.01

Reference: PubChem BioAssay AID1159580 (chemical genetic matrix, 2015)
